# From PubChem BioAssay AID1578 (Sanford-Burnham Center for Chemical Genomics, 2009)
# Hit rate of the full screen: of about 290,000 compounds, about 3,000 (1%) were called active. Cut-off read from the data, not from the text of the source: active = inhibition mostly above about 36% (no sharp cut-off); inactive = mostly below about 34%. Only a selection was taken, and actives are over-represented in it overall.
# Experiment: inhibition of NOD1-driven NF-kB reporter – cell-based, luminescence, uHTS, primary screen (AID 1578);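 note: HEK-293T reporter cells stimulated with the NOD1 agonist gamma-tri-DAP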
# Conditions: NOD1-driven NF-kB luciferase reporter cells, at 4 µM, hits give high values
row,SMILES,inhibition
1,Cc1c(C)c2c(OCC(=O)N3CCC(C(=O)NCC(C)C)CC3)cc3c(c2oc1=O)CCC(C)(C)O3,-19.1% (inactive)
2,Cc1nn(CC(=O)c2ccc(Cl)s2)c(C)c1[N+](=O)[O-],-20.3% (inactive)
3,CCN(CC)C(=S)NC(=O)c1ccc(F)cc1,-25% (inactive)
4,N#C/C(C(N)=O)=c1/ccc2c(c1)N1C3=C(CCCC3)CC3CCCCC31N=2 (stereo unspecified),86.2% (active)
5,C#CCSc1nnc(-c2c[nH]c3ccccc23)n1C,-40.9% (inactive)
6,CC(C)N(C(=O)CSc1nnc(NC(=O)C2CCC2)s1)C(C)C,-7.8% (inactive)
7,c1ccc(CCNc2ncnc3ccccc23)cc1,71.7% (active)
8,COc1ccc(CCNC(=O)c2ccc3c(c2)N(Cc2ccc(C)cc2)CCS3)cc1OC,8.4% (inactive)
9,CC1CCc2nc(NC(=O)CCSc3ccccc3)sc2C1 (stereo unspecified),-19.7% (inactive)
10,Clc1ccc(-c2cnn3c(-c4ccncc4)ccnc23)cc1,52% (active)
11,Cc1cc(C)c(C#N)c(SCC(=O)c2ccc(Cl)cc2Cl)n1,68.6% (active)
12,COc1ccc2cc(CCNC(=O)c3cccc([N+](=O)[O-])c3)c(=O)[nH]c2c1,45.6% (active)
13,CC(=O)NC1(c2ccccc2)CCN(c2nc(C)cc(C)n2)CC1,-0.9% (inactive)
14,Cc1cc(C(=O)CSc2nncn2C)c(C)n1-c1ccccc1,-35.2% (inactive)
15,CCN(CC)c1ccc(/C=c2\sc3nc4ccccc4n3c2=O)c(O)c1,33.8% (inactive)
16,CCOC(=O)C1=C(CSc2nc3ccccc3s2)NC(=O)NC1c1cccc([N+](=O)[O-])c1 (stereo unspecified),32.6% (inactive)
17,Cc1ccc(S(=O)(=O)NC(Cc2ccccc2)C(=O)O)cc1 (stereo unspecified),-30.6% (inactive)
18,Cc1cccc2nc(CSc3nc4[nH]ncc4c(=O)n3-c3cccc(Cl)c3)cc(=O)n12,75.3% (active)
19,Cc1ccc(OCC(=O)NNC(=O)CSc2ncc(C#N)c(N)n2)cc1,-22.7% (inactive)
20,CCCCNC(=O)NCc1cnn(C)c1C,-24.6% (inactive)
21,O=C(NCC1CCCO1)c1cc2ccccc2nc1Cl (stereo unspecified),-20.2% (inactive)
22,O=C(O)c1cc(C(F)(F)F)nc2c(C(F)(F)F)cccc12,-18.1% (inactive)

row,SMILES,inhibition
1,CN(C)CCC1Sc2ccccc2Oc2ccccc21 (stereo unspecified),-13.4% (inactive)
2,CCCCN(CC)S(=O)(=O)c1c(C)[nH]c(=O)[nH]c1=O,-34.4% (inactive)
3,Cc1c(CC(=O)NCCCC(=O)O)c(=O)oc2cc3occ(-c4ccccc4)c3cc12,-6.5% (inactive)
4,NC(CCC(=O)O)C12CC3CC(CC(C3)C1)C2 (stereo unspecified),-26.1% (inactive)
5,CCOc1ccccc1N1CC(C(=O)N2CCc3ccccc32)CC1=O (stereo unspecified),17.6% (inactive)
6,Nc1ccc(N=Nc2ccccc2)c2cccnc12,-3.3% (inactive)
7,COCC(=O)OC/C(O)=C(\C#N)c1nc2ccccc2[nH]1,66.5% (active)
8,CCCc1nnc(NC(=O)CCC(=O)N2CCN(Cc3cc(F)ccc3OC)CC2)s1,-10.4% (inactive)
9,CCN(CC)C(=S)Sc1c(-c2ccccc2)c2cc(Cl)ccc2[nH]c1=O,78.1% (active)
10,COCCN(C(=O)C(=O)NC1CCCC1)C(C(=O)NC1CCCC1)c1ccccc1F (stereo unspecified),-25.2% (inactive)
11,COc1ccc(N2CCN(C(=O)CSc3nc4[nH]ncc4c(=O)n3-c3ccc(Br)cc3)CC2)cc1,8.7% (inactive)
12,c1cc2c(cc1C1=NNC(=NC3CC3)SC1)OCCO2,96.6% (active)
13,Oc1ccc(Nc2ncnc3ccccc23)cc1,4.4% (inactive)
14,CC(C)[C@H](NC(=O)N1CCn2c1nc1ccccc12)C(=O)N[C@H](C(=O)O)c1ccccc1,68.4% (active)
15,Cc1sc(NC(=O)c2ccccc2)c(C#N)c1-c1ccccc1,-17.1% (inactive)
16,COc1ccc(NC(=S)NCCc2c[nH]c3ccccc23)c(OC)c1,17.2% (inactive)
17,O=S(=O)(CC(CN1CCCCC1)N1CCCCC1)c1ccc2ccccc2c1 (stereo unspecified),-6.3% (inactive)
18,COc1ccc(C=O)cc1OC(=O)N1CCOCC1,-9.3% (inactive)
19,CC1CCCN(S(=O)(=O)c2ccc(NC(=O)Cn3nnc(-c4ccccc4F)n3)cc2)C1 (stereo unspecified),-31.2% (inactive)
20,Cc1ccc(-c2csc(Nc3ccc(C(=O)O)cc3)[n+]2Cc2ccccc2)cc1,17.8% (inactive)
21,Cn1c(O)c(C2=c3ccccc3=NC2=O)[nH]c1=S,7.1% (inactive)
22,CCN(CC)CC1CCCCN1CC(=O)N1c2ccccc2C(=O)Nc2cccnc21 (stereo unspecified),5.4% (inactive)

row,SMILES,inhibition
1,CCOC(=O)N1CCN(CC(=O)Nc2ccc(F)c(F)c2)CC1,10.6% (inactive)
2,Cn1ccnc1SCC(=O)c1ccc([N+](=O)[O-])cc1,-21.2% (inactive)
3,O=C(N/N=C/c1ccc(-c2cccc(C(F)(F)F)c2)o1)c1ccccc1Br,13.2% (inactive)
4,Nc1ccc2nc(SCc3ccccc3F)sc2c1,-8.7% (inactive)
5,O=C(CSc1ncn[nH]1)NCCCc1ccccc1,-16.5% (inactive)
6,CCCCCCS(=O)Cc1ccccc1 (stereo unspecified),-9.9% (inactive)
7,O=[N+]([O-])c1ccccc1/C=N/Nc1nnc(-c2ccccc2)c(-c2ccccc2)n1,-36.7% (inactive)
8,O=C(CN(Cc1ccco1)C(=O)CNS(=O)(=O)c1ccc(F)cc1)NCCc1ccccc1,-27.1% (inactive)
9,CCc1nc(Nc2ccc(N3CCN(C(C)=O)CC3)cc2)c2oc3ccccc3c2n1,7.6% (inactive)
10,COc1cc(C(=O)Nc2scc(-c3ccc(C)cc3)c2C(=O)O)cc(OC)c1OC,12.7% (inactive)
11,CC1=NN(c2cccc(C(=O)O)c2)C(=O)/C1=C\C=C\c1ccco1,-11.6% (inactive)
12,COc1cc(OC)c(C(=O)/C=C/c2ccccc2)c(O)c1O,21.4% (inactive)
13,COc1cc(C(=O)NCCNC(=O)c2cc(OC)c(C)c(OC)c2)cc(OC)c1C,-45.1% (inactive)
14,COc1cccc(NS(=O)(=O)c2cc3c(cc2C)N(C)CCO3)c1,-2.7% (inactive)
15,CC(C)(C)NC(=O)C1CCN(S(=O)(=O)c2cccc(C(F)(F)F)c2)CC1,-13.7% (inactive)
16,O=S(=O)(c1ccc(Cl)s1)N1CCN(c2ncccn2)CC1,-11.8% (inactive)
17,Cc1cccc2nc(-c3ccccc3)nc(N3CCC(O)(c4ccc(Cl)cc4)CC3)c12,-4.5% (inactive)
18,O=C(Nc1cc(Sc2ccccn2)cc([N+](=O)[O-])c1)c1cccc(Cl)c1,15.3% (inactive)
19,O=C(N/N=C/c1ccc(O)cc1O)c1ccc(NC(=O)C2CCCCC2)cc1,-73.3% (inactive)
20,COc1ccc(-n2nc(C(=O)NCC(=O)N3CCCC(C)C3)c3ccccc3c2=O)cc1Cl (stereo unspecified),-22.7% (inactive)
21,CC(=O)c1ccc(NC(=O)CCc2nnc3ccc(N4CCC5(CC4)OCCO5)nn23)cc1,-15.6% (inactive)
22,Oc1ccc(Br)cc1-c1ccnn1-c1ccccc1,82.1% (active)
